Compounds with a hit are over-represented: about 3.1% of the library has one in this group of screens.
SSB-PriA inh: K. pneumoniae PriA-SSBct interaction inhibition | AlphaScreen SSBct-PriA binding, biotinylated peptide | inhibition, % at 33 µM | hit rate 0.6% among 430,000 | AID 1272365; in the data active = inhibition mostly above about 37%, no sharp cut-off; inactive = mostly below about 20%;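 note: plate controls were negative control peptide for no effect and reference peptide for full effect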
Anthrax LF inh2: blocks Bacillus anthracis lethal factor protease; multiplex microsphere protease cleavage assay, LF; AID 588501; hit rate 0.12% among 360,000; inhibition, % at 10 µM; P15917; note: plate controls were buffer without enzyme for full effect and enzyme alone for no effect
Autofluor counter: counter-screen for toxin protease inhibitors: compound fluorescence. compound autofluorescence counterscreen, microsphere flow cytometry; active compounds read high. fluorescence intensity (no concentration beside the values). hit rate 3.1% among 360,000; in the data active = fluorescence intensity above about 16000; inconclusive = no clear call, values can overlap the other calls
BoNT A protease: BoNT A light chain protease inhibition; multiplex microsphere protease substrate cleavage, flow cytometry; hit rate 0.17% among 360,000; AID 588499; inhibition, % at 10 µM; note: plate controls were buffer without enzyme for full effect and enzyme alone for no effect
BoNT-F LC inh: inhibitors of Botulinum neurotoxin F light chain protease; inhibition, % at 10 µM; Multiplex microsphere protease cleavage assay, flow cytometry; hit rate 0.22% among 360,000; AID 588497; in the data active = inhibition above about 35%, passing the limit was not always enough; inconclusive = no clear call, values can overlap the other calls; note: plate controls were buffer without enzyme for full effect and enzyme alone for no effect
Starred values were filed as active, the others as inactive; i = inactive; ? = inconclusive; · = not tested or not shown; + = active, no number; ! = not active in a repeat. Cut-off read from the data, not from the text of the source, unless noted: active = inhibition above about 30%; inconclusive = no clear call, values can overlap the other calls; inactive = below that.

SMILES	SSB-PriA inh	Anthrax LF inh2	Autofluor counter	BoNT A protease	BoNT-F LC inh
O=C(NCCn1ncc2c(=O)n(Cc3cccc([N+](=O)[O-])c3)cnc21)c1ccc(F)cc1F	-3	·	·	·	·
O=[N+]([O-])c1cccnc1SCc1ccccc1	48*	4	3424	0	2
O=C(C/C=N/OCc1ccc(Cl)cc1Cl)c1ccc(Cl)cc1	·	-3	22103*	1	-2
FC(F)Oc1ccc(NC(=S)NCc2ccccc2)cc1	0	-1	2034	0	-5
CCOC(=O)CCCc1c[nH]c2ccccc12	0	-1	21767*	5	4
Nc1nc(Cl)cc(N2CCC(c3cc(-c4ccc(Cl)cc4Cl)n[nH]3)CC2)n1	-14	-3	21717*	-2	-6
O=C(Cc1nc(=O)c2ccccc2s1)Nc1ccccc1	0	-11	16611*	10	11
Cc1cccn2c(=O)c(C=Nc3ccc(Cl)cc3)c(NCCO)nc12	-9	0	21575*	-2	-4
COc1ccc(-n2c(=O)cc(N3CCOCC3)[nH]c2=O)cc1	-13	-1	19939*	-1	1
O=C(c1csc2nc(-c3ccccc3)cn12)N1CCN(c2ccccc2)CC1	+	·	·	·	·
CCN(CC)S(=O)(=O)c1cccc(N=Nc2cc(O)cc3ccccc23)c1	62	·	·	·	·
CCC(C)Sc1nnc(NC(=O)c2cc(Cl)ccc2OC)s1 (stereo unspecified)	-20	·	·	·	·
CC(=NS(=O)(=O)c1ccc(C)cc1)N1CCN(S(=O)(=O)c2ccccc2)C1C(C)C (stereo unspecified)	3	·	·	·	·
CCOc1cccc(-c2c(C(=O)NN=C(C)c3cccs3)nnn2-c2nonc2N)c1	5	·	·	·	·
Cc1ccc2cc(C(c3nnnn3C3CCCC3)N3CCN(c4ccc(F)cc4)CC3)c(=O)[nH]c2c1 (stereo unspecified)	2	-3	22513*	0	0
COC(=O)c1ccccc1NC(=S)NC(=O)COc1ccccc1Cl	-3	-6	20710*	?	-6
Cc1nn(Cc2ccc(Cl)cc2)c(=O)n1N(C)c1ncc(C(F)(F)F)cc1Cl	-12	-5	4712	0	-20
O=C(O)c1ccc(-c2ccc(/C=c3/sc4nc5ccccc5n4c3=O)o2)cc1Cl	·	133*	7041	32*	?
COc1ccc(N(C(=O)c2snc(C(N)=O)c2N)C(C(=O)NC2CCCCC2)c2ccc(F)cc2)c(OC)c1 (stereo unspecified)	-27	-2	3567	3	4
COc1ccc2nc(NC(=O)CSc3nnc(C)s3)sc2c1	-11	0	21301*	-2	-4
CC(=O)NCCCc1nc2ccccc2n1Cc1ccccc1F	-15	-4	4306	0	4
O=C(NC1(C(F)(F)F)C(=O)Nc2c1c(=O)[nH]c(=O)n2Cc1ccccc1)c1ccc(Cl)cc1 (stereo unspecified)	-8	-4	16519*	0	2
O=C(NC(Cc1c[nH]c2ccccc12)C(=O)O)c1ccc(Br)cc1 (stereo unspecified)	-3	-2	2115	0	-7
CS(=O)(=O)c1ccccc1C(=O)N1CC(=O)Nc2ccccc21	-13	·	·	·	·
CCOC(=O)c1cnc(Cc2ccccc2)[nH]c1=O	-14	5	4146	4	-26
SMILES	SSB-PriA inh	Anthrax LF inh2	Autofluor counter	BoNT A protease	BoNT-F LC inh
Nc1c(C(=O)N2CCOCC2)sc(=S)n1-c1ccccc1F	6	·	·	·	·
Cc1ccc(-n2ncc3c(=O)n(Cc4cccnc4)cnc32)cc1	-4	-3	19270*	1	-3
COc1ccc(NC(=O)c2cccnc2)c(OC)c1	-4	-1	20616*	?	2
CC(C)(C)c1ccc(C(=O)N2CCC(C(=O)NCC3CCCO3)CC2)cc1 (stereo unspecified)	-2	-3	22225*	1	2
CCc1ccc(NC(=O)C(=O)NN=C(C)CC(=O)Nc2ccc(OC)cc2)cc1	-8	·	·	·	·
COc1ccc(OC)c(C(=O)CSc2nc3c(c(=O)n(C)c(=O)n3C)n2C(C)C)c1	2	-2	5107	0	-3
O=C(c1cc2ccccc2s1)N1CCC(c2ccsc2)CC1	-14	·	·	·	·
O=C(NCc1ccccc1Cl)c1ccc(Cn2cc(C(F)(F)F)ccc2=O)cc1	-3	-1	17060*	-3	-6
CCOC(=O)c1c(C)n(C)c2ccc(OCC(O)Cn3nc(C)cc3C)cc12 (stereo unspecified)	-1	-5	16244*	0	-3
CC1CN(CCOc2ccc([N+](=O)[O-])cc2)CC(C)O1 (stereo unspecified)	-13	-1	2113	0	8
CC(C)(C)P(=O)(CO)c1ccccc1 (stereo unspecified)	-1	-3	19072*	3	2
CCOC(=O)c1cc2c(n(-c3ccccc3)c1=O)CC(C)(C)CC2=O	-2	-1	25220*	-5	-7
O=C(CC1NCCNC1=O)Nc1ccccc1 (stereo unspecified)	-5	0	3761	0	-13
COc1ccccc1CC(=O)Nc1cc(Cl)ccc1O	-5	-8	18515*	?	6
Cc1ccc(Cn2c(SCC(=O)NCc3ccco3)nc3ccsc3c2=O)cc1	5	-6	11634	-1	1
CCc1nnc(NS(=O)(=O)c2ccc(N3C(=O)C4CC=C(Cl)CC4C3=O)cc2)s1 (stereo unspecified)	6	-25	?	1	1
C=C(C)CSc1nnc2n(N)c(=O)c3ccccc3n12	-25	-19	9126	-1	1
CCn1c(C)nc2cc(-c3nnc(-c4c(-c5ccccc5)noc4C)o3)ccc21	-7	0	16285*	0	0
COc1cc(-c2nn3c(C4CCCCC4)nnc3s2)cc(OC)c1OC	-15	-4	2912	0	-9
CC(=O)c1ccc(OCCCC(=O)NC2=NCCS2)cc1	-8	-3	23568*	?	-7
Cc1c(-c2nc(N)nc(Nc3ccccc3F)n2)oc2ccccc12	0	-4	24893*	-3	-3
Cc1cc(C)cc(NC(=O)c2cccn2-c2ncc(C(F)(F)F)cc2Cl)c1	6	-3	25062*	?	-7
O=C(Nc1ccc2c(c1)CCCN2S(=O)(=O)c1ccc(F)cc1)c1cccc(Cl)c1	-1	·	·	·	·
Cc1nn(-c2ccc(Nc3ccc(NC(=O)c4ccc(Br)o4)cc3)nn2)c(C)c1C	4	·	·	·	·
COC(=O)c1ccc2c(=O)n(CCCC(=O)N3CCOCC3)c(=S)[nH]c2c1	-6	·	·	·	·
SMILES	SSB-PriA inh	Anthrax LF inh2	Autofluor counter	BoNT A protease	BoNT-F LC inh
O=C1NC(c2ccccc2)=C(c2ccc3ccccc3n2)C(c2ccccc2)N1 (stereo unspecified)	12	-2	2509	0	-2
COc1ccc(C)c2sc(N(CCN(C)C)C(=O)c3ccc4ccccc4c3)nc12	43*!	0	5806	0	2
CC(C)c1ccc(O)c(N)c1	3	-3	4305	0	-6
CCOc1ccccc1NC(=O)CSc1ccc(-c2ccccn2)nn1	116*	·	·	·	·
CC(=O)Nc1cccc(C(=O)Nc2nc(-c3ccccn3)cs2)c1	67*	·	·	·	·
Clc1ccc(CN2C3=NCCN3c3ccccc32)cc1Cl	-17	0	23094*	0	-4
CCCc1nc2ccccc2n1Cc1ccccc1F	5	·	·	·	·
O=C(Nc1ccccc1F)c1cnccn1	-16	-2	4468	0	-2
O=C(Nc1ccc2c(c1)N(C(=O)c1ccco1)CC2)c1c(F)cccc1Cl	-4	·	·	·	·
CC(OC(=O)CNC(=O)C12CC3CC(CC(C3)C1)C2)C(=O)Nc1ncc(Cl)cc1Cl (stereo unspecified)	-6	0	18610*	3	4
CSCCC(C)(O)CNC(=O)COc1ccccc1F (stereo unspecified)	-11	·	·	·	·
Cc1nc(SCC(=O)Nc2cccc(C(F)(F)F)c2)c2c3c(sc2n1)CCC3	-13	·	·	·	·
CSC1=N/C(=C\c2ccccc2)C(=O)N1C	-9	-11	21913*	3	3
COc1c[nH]c(C(=O)Nc2ccc(NC(C)=O)cc2)cc1=O	-6	·	·	·	·

High-throughput results: PubChem, several laboratories
